Data published in PubChem BioAssay (NCATS).
Several values for one entry are separate records, joined by “and”; a condition that tells them apart may be missing. Equal values may be shown once. Inconclusive results are not listed. Activity calls are given as the source filed them. Calls follow the shape of the dose curve; as a rule, active = well fitted curve in the direction sought with a large enough effect; inconclusive = small, poorly fitted or top-dose-only effect, or another doubt; inactive = no such curve, though single readings can be large; an effect the other way counts as inactive or inconclusive.

Biological target: Cytochrome P450 3A4 (Homo sapiens) (UniProt P08684)
Experiment: qHTS Assay for Activators of Cytochrome P450 3A4 (AID 885); also: nearly all actives have a fitted effect of over 65% in size
Settings: recombinant CYP3A4, Luciferin-PPXE luminescence, 60 min; series mostly up to 57.1 µM
How it was run: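 Quantitative HTS format: compounds preincubated with 20nM human CYP3A4 and Luciferin-PPXE substrate at KM, reaction started by NADPH regeneration, stopped after 60 min, luciferase luminescence read 20 min later.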

Chain of Cytochrome P450 3A4 (Homo sapiens) (P08684 whole entry, looked up): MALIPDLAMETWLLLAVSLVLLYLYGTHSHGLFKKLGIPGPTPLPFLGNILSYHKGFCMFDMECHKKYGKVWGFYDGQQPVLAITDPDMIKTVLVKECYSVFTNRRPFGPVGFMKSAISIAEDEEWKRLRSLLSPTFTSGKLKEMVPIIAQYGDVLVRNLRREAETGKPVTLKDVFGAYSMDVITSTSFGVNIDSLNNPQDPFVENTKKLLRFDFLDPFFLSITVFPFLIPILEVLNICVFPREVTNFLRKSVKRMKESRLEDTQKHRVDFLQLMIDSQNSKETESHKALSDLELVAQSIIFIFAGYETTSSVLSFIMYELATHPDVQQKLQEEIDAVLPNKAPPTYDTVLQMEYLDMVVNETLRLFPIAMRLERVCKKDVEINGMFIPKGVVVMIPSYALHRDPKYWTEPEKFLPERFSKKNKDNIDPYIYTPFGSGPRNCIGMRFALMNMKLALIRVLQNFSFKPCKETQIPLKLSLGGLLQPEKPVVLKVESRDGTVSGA

Activity change, positive = activation, inactive:
COc1ccc(O[C@H]2C=C[C@@H](c3ccccc3)O[C@H]2COC(=O)CC/C(C)=N/OCC[C@@H]2C=C[C@H](OC(C)=O)[C@H](COC(C)=O)O2)cc1 -91.8% [at 11.4 µM]
COc1cccc(/C=C/C2=CC3(C)CC2(C)C(c2cccc(OC)c2)CC3=O)c1 (stereo not given) -78.1% [at 11.4 µM]
CCCNC(=O)OC[C@H]1O[C@@H](CCO/N=C\[C@@H](NS(=O)(=O)c2ccc(C)cc2)[C@H](C)/C=C\CC(=O)OC)C=C[C@@H]1Oc1ccc(OC)cc1 -106% [at 11.4 µM]
COC(=O)C/C=C\[C@@H](C)[C@@H](/C=N\O[C@@H](C)c1cc(-c2c(C)cc(C)cc2C)no1)NS(=O)(=O)c1ccc(C)cc1 -103% [at 11.4 µM]
COc1ccc(O[C@H]2C=C[C@@H](c3ccccc3)O[C@H]2COC(=O)CC/C(C)=N\O[C@@H](C)c2cn([C@H](CO)Cc3ccccc3)nn2)cc1 -87.6% [at 11.4 µM] and -97.7% [at 11.4 µM]
CC12C=C(/C=C/c3ccc(Br)cc3)C(C)(C1)C(c1ccc(Br)cc1)CC2=O (stereo not given) -72.7% [at 11.4 µM]
COC(=O)[C@@H]1CC[C@H](C)[C@@H](c2ccc(C)cc2)N1C(=O)c1ccc(/C=N\O[C@@H](C)c2cn([C@H](CO)Cc3ccccc3)nn2)cc1 -62.7% [at 11.4 µM] and -101% [at 11.4 µM]
CC12C=C(/C=C/C=C/c3ccccc3)C(C)(C1)C(/C=C/c1ccccc1)CC2=O (stereo not given) -62.5% [at 11.4 µM]
COc1ccc(OCC2CC3C(CCC(C)C3c3ccc(Br)cc3)C(=O)O2)cc1 (stereo not given) -84.4% [at 11.4 µM]
COc1ccc(O[C@H]2C=C[C@@H](c3ccccc3)O[C@H]2COC(=O)CC/C(C)=N\OC[C@@H](O)[C@H]2O[C@H]3OC(C)(C)O[C@H]3[C@@H]2O)cc1 -92.2% [at 11.4 µM]
CCCCc1nc2c(c3c1CC(C)OC3)CN(CCC(C)C)CC2 (stereo not given) -60.1% [at 11.4 µM]
Cc1ccc(S(=O)(=O)N[C@@H](CCc2ccccc2)CC(=O)C(C)(C)C)cc1 -96.1% [at 11.4 µM]
C=C(C)C(O)/C=C/c1ccc(Br)cc1 (stereo not given) -65.3% [at 11.4 µM]
CCOC(=O)OCC1OC(C#Cc2ccccc2)C=CC1Oc1cccc(N(C)C)c1 (stereo not given) -91.5% [at 11.4 µM]

Biological target: Cytochrome P450 2D6 (Homo sapiens) (UniProt P10635)
Experiment: qHTS Assay for Inhibitors and Substrates of Cytochrome P450 2D6 (AID 891);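 also: luciferin methyl ether substrate demethylated by CYP2D6 with NADPH regeneration; % is scaled to controls: 0 for no effect and ±100 for the full control effect; nearly all actives have a fitted effect of over 60% in size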
Settings: recombinant CYP2D6, luciferin-ME EGE luminescence; series mostly up to 11.4 µM
How it was run: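 Human CYP2D6 (5 nM) with 30 uM Luciferin-ME EGE (at Km) in 100 mM KPO4, compound preincubated 10 min, then NADPH regeneration system for 60 min at room temperature. Luciferin read by luminescence; normalized to 1.43 uM quinidine.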

Chain of Cytochrome P450 2D6 (Homo sapiens) (P10635 whole entry, looked up): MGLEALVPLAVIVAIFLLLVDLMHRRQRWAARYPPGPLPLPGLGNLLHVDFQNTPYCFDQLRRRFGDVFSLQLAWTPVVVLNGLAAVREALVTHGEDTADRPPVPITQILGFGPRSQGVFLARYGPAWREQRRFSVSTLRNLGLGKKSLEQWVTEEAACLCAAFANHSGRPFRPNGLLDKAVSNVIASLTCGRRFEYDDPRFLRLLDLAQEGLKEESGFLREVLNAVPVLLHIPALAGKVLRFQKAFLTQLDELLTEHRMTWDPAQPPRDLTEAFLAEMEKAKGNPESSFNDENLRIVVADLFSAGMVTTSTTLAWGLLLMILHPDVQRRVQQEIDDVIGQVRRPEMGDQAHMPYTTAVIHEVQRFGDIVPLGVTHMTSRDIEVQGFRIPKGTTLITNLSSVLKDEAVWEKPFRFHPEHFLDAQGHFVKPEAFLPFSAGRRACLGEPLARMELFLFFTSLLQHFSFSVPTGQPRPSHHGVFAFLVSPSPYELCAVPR

Potency, inactive:
O=C1C=CC2(OCCCO2)C(Br)=C1
O=Cc1ccc(OC2C=CC(c3ccccc3)OC2CO)cc1 (stereo not given)
COC(=O)NC(c1cccc(C)c1)[C@@]1(C(=O)OC)CCCC1=O (stereo not given in full)
CCN1C(C)=C(C(=O)OC)C(c2ccccc2)N2C(=O)[C@@]3(C(=O)OC)O[C@@]12C1C(=O)N(C)C(=O)C13 (stereo not given in full)
CC1CCC(C(=O)O)NC1c1cccc(N2CCCC2=O)c1 (stereo not given)
CC(=O)c1ccc(C2C=CC(Oc3ccc(-c4ccccc4)cc3)C(CO)O2)cc1 (stereo not given)
C=CCC1C=CC(OC(=O)OCC)C(COC(=O)OCC)O1 (stereo not given)
CC1(C)OC(C(O)(c2cc(F)c(F)c(F)c2)c2cc(F)c(F)c(F)c2)C(C(O)(c2cc(F)c(F)c(F)c2)c2cc(F)c(F)c(F)c2)O1 (stereo not given)
COC(=O)NC(c1cccc(F)c1)[C@]1(C(C)=O)CCCC1=O (stereo not given in full)
COc1ccc(/C=C/NC(=O)Cc2ccc(OC)c(OC)c2)cc1
O=C(/C=N/O)NCCCCNC(=O)/C=N/O
C=CCC1(c2ccccc2)Oc2ccc(C)cc2-c2nc3cc(Cl)c(Cl)cc3nc21 (stereo not given)
OCC1OC(c2ccccc2)C=CC1Oc1cc(Cl)cc(Cl)c1 (stereo not given)
CNc1ccccc1C(=O)OCC(=O)c1ccccc1
CC12CC3OS(=O)OC3CC3C4C(C(OCc5ccccc5)C31)C42 (stereo not given)
CC1C=CCCOC1c1ccccc1 (stereo not given)
COC(=O)NC(c1ccccc1)[C@]1(C(C)=O)CCCC1=O (stereo not given in full)
CCOC(=O)[C@]1(C(NC(=O)OC)c2cccc(C)c2)CCCC1=O (stereo not given in full)
COC(=O)/C=C/C1c2ccccc2C(OC)C1C (stereo not given)
COC(=O)CC1=COC(O)C2C(CO)=CC[C@@H]12 (stereo not given in full)
CC1CCC(C(=O)O)NC1c1ccc(-c2ccco2)cc1 (stereo not given)
COC(=O)NC(CC(C)=O)c1ccc(F)cc1 (stereo not given)
CC12C=C(/C=C/c3ccc(F)cc3)C(C)(C1)C(c1ccc(F)cc1)CC2=O (stereo not given)
CN1CCc2nc(-c3ccccc3)c(-c3ccccc3)cc2C1
COC(=O)NC(c1ccccc1)C(C#N)C(=O)OC (stereo not given)
CC1CCC2C(=O)N3C(CCC(C)C3c3ccc(-c4ccco4)cc3)C(=O)N2C1c1ccc(-c2ccco2)cc1 (stereo not given)
